Here are results for 37 compounds from PubChem BioAssay (Tox21).

Each structure is given as a SMILES string. Inconclusive results are not listed. A call without a number means that no potency is given here. Active and inactive are the calls of the source. Calls follow the shape of the dose curve; as a rule, active = well fitted cell-killing curve with a large enough effect in the repeat runs; inconclusive = weak or mixed curves, or effect the other way; inactive = flat fitted curve, though single readings scatter.

The assay is described as follows: qHTS RealTime-Glo MT Cell Viability Assay in HepG2 cells - 0 hour (AID 1224889). Also: nearly all actives have a fitted effect of over 50% in size. The note with it: RealTime-Glo luminescence; series mostly up to 76.8 µM; activity change, negative = cytotoxicity: at the top concentration. The method, boiled down: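 Viability was tracked continuously by NanoLuc luminescence from prosubstrate reduced by living HepG2 cells, at successive time points over 40 h of compound exposure. Cells with reagent were preincubated 5 h at 37 °C before compound addition.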
Take `CCC(C)OC(=O)c1ccc(O)cc1` (configuration not stated): the Potency result is “inactive”.

`C/C=C/C(=O)O`: the Potency entry was “inactive”. The same measure, in the same setting: the entry for `Cn1cnc([N+](=O)[O-])c1Sc1ncnc2nc[nH]c12` is “inactive”. In the case of `Cc1cccc(N(C)C(=S)Oc2ccc3ccccc3c2)c1`, the Potency entry was “inactive”. As for `O=C=Nc1ccc(Cc2ccc(N=C=O)cc2)cc1`, the Potency result is “inactive”. In the case of `O=CCc1ccccc1`, the Potency entry is “inactive”. Turning to `CC(C(=O)O)c1cccc(C(=O)c2ccccc2)c1` (configuration not stated), the Potency result is “inactive”.

On to `CC(=O)C1(C)CC2=C(CCCC2(C)C)CC1C` (configuration not stated), for which the Potency result is “inactive”. In the case of `c1cc(N(CC2CO2)CC2CO2)ccc1OCC1CO1` (configuration not stated), the Potency entry is “inactive”. `Nc1ccccc1N`: the “activity change, negative = cytotoxicity” value is -12.1% (inactive). On to `CCOCCOCCO`, for which the Potency result is “inactive”. As to `CN(C)C(=N)N=C(N)N`, the Potency entry is “inactive”. Turning to `COC(C)COC(C)COC(C)CO` (configuration not stated), the Potency result is “inactive”. `O=C1c2cccc(O)c2C(=O)c2c(O)cccc21`: the Potency result is “inactive”. Turning to `O=C(O)c1ccccc1Nc1cccc(C(F)(F)F)c1`, the Potency result is “inactive”. On to `Cc1ccc2c(n1)Oc1ccc(C(C)C(=O)OCC(=O)N(C)C)cc1C2` (configuration not stated), for which the Potency entry is “inactive”.

Turning to `O=C(Nc1ccc(Cl)cc1)Nc1ccc(Cl)c(Cl)c1`, the Potency entry was “inactive”. Take `C#C[C@]1(O)CC[C@H]2[C@@H]3CCc4cc(OC)ccc4[C@H]3CC[C@@]21C`: the Potency entry is “inactive”. The same measure, in the same setting: the entry for `O=C(c1ccccc1)c1ccccc1O` is “inactive”; for `CCCCc1oc2ccccc2c1C(=O)c1cc(I)c(OCCN(CC)CC)c(I)c1` it is “inactive”; for `CCCCC(CC)COC(=O)c1ccc(N(C)C)cc1` (configuration not stated) it is “inactive”. Turning to `C=CC(C)(CCC=C(C)C)OC(C)=O` (configuration not stated), the Potency result is “inactive”.

As to `COc1ccccc1/C=C/C=O`, the Potency entry is “inactive”. In the case of `CC(=O)c1ccccn1`, the Potency result was “inactive”. In the case of `CC(=O)Oc1ccccc1C(=O)Nc1ncc([N+](=O)[O-])s1`, the Potency entry was “inactive”. For the compound `CC(C)Oc1ccc2c(=O)c(-c3ccccc3)coc2c1`, the Potency result was “inactive”. As for `Oc1ccc(O)cc1`, the Potency result is “inactive”. Consider `OC[C@H]1O[C@@H]2O[C@H]3[C@H](O)[C@@H](O)[C@@H](O[C@H]4[C@H](O)[C@@H](O)[C@@H](O[C@H]5[C@H](O)[C@@H](O)[C@@H](O[C@H]6[C@H](O)[C@@H](O)[C@@H](O[C@H]7[C@H](O)[C@@H](O)[C@@H](O[C@H]8[C@H](O)[C@@H](O)[C@@H](O[C@H]1[C@H](O)[C@H]2O)O[C@@H]8CO)O[C@@H]7CO)O[C@@H]6CO)O[C@@H]5CO)O[C@@H]4CO)O[C@@H]3CO`, for which the Potency result is “inactive”. Same read-out and setting: the same measure for `O=C(Nc1ccc([N+](=O)[O-])cc1Cl)c1cc(Cl)ccc1O`: “inactive”; for `Brc1cc(Oc2cc(Br)c(Br)c(Br)c2Br)c(Br)c(Br)c1Br`: “inactive”; for `CCC(C)c1ccccc1O` (configuration not stated): “inactive”. As for `S=C(NC1CCCCC1)NC1CCCCC1`, the Potency entry is “inactive”. Take `CCCCOCCOCCO`: the Potency entry is “inactive”. Same read-out and setting: the entry for `O=C(COc1ccc(Cl)cc1)N1CCN(Cc2ccc3c(c2)OCO3)CC1` is “inactive”; for `O=C(c1ccc(OCCN2CCCCC2)cc1)c1c(-c2ccc(O)cc2)sc2cc(O)ccc12` it is “inactive”. As for `CC(C)OC(=O)C(C)(C)Oc1ccc(C(=O)c2ccc(Cl)cc2)cc1`, the Potency entry was “inactive”. Turning to `O=C(/C=C/C=C/c1ccc2c(c1)OCO2)N1CCCCC1`, the Potency result was “inactive”.
